Among the data in paper PMC8384837, “Expanding the binding specificity for RNA recognition by a PUF domain” are binding signal values, retold here.

PUM1 PUF domain R5-RFG, sequence (Q14671 828-1176 C1007R/R1008F/Q1011G): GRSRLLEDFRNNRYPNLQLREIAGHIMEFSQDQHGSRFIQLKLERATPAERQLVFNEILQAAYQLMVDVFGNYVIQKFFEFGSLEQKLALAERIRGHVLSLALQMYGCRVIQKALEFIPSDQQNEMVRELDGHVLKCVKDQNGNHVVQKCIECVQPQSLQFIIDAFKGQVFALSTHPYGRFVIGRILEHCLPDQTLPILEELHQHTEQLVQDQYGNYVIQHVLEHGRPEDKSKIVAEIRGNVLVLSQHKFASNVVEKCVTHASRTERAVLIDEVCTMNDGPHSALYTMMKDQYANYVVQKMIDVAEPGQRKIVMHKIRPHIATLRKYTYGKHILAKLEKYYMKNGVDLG
PUM1 PUF domain R4-PFD, sequence (Q14671 828-1176 N971P/H972F/Q975D): as the sequence (Q14671 828-1176 C1007R/R1008F/Q1011G) above, with N144P, H145F, Q148D, R180C, F181R, G184Q counted along it
PUM1 PUF domain R4-DYV, sequence (Q14671 828-1176 N971D/H972Y/Q975V): as the sequence (Q14671 828-1176 C1007R/R1008F/Q1011G) above, with N144D, H145Y, Q148V, R180C, F181R, G184Q counted along it

One assay has as its target PUM1 PUF domain R4-DYV (Homo sapiens, UniProt Q14671 828-1176, N971D;H972Y;Q975V). The assay can be described thus: yeast three-hybrid, YBZ-1, SC-Leu-His + 0.5 mM 3-AT, 4 days. The settings on record: tags: N-Gal4 AD-HA kept; label: inside an RPR1-promoter hybrid RNA with tandem MS2 sites; ssRNA. The method, boiled down: (§1)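 Each repeat of the Pumilio-1 PUF domain was randomized at its three base-contacting residues, and these libraries were co-expressed from a centromeric plasmid with matching RNA elements in strain YBZ-1. After four days on SC-Leu (input) or SC-Leu-His + 0.5 mM 3-AT (selection), the repeat regions were PCR-amplified and Illumina-sequenced. The interaction score compares variant frequency between input and selection as a log change, computed in log2 with a pseudocount of 1 for absent variants.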
For the sequence “GGCUAGAACUAGUGGAUCCCCCGGCGCCCGGCGGCUCGAGCCCGGGUAAGUGUAAAUAGUCUGCAUGCCGCCGGGCGCCAUGCCUGCAGGUCGACUCUAGAAAACAUG”, the binding signal is 5.94 log2 enrichment (interaction score).

On to “GGCUAGAACUAGUGGAUCCCCCGGCGCCCGGCGGCUCGAGCCCGGGUAAGUGUACAUAGUCUGCAUGCCGCCGGGCGCCAUGCCUGCAGGUCGACUCUAGAAAACAUG”, for which the binding signal is 6.74 log2 enrichment (interaction score).

Turning to “GGCUAGAACUAGUGGAUCCCCCGGCGCCCGGCGGCUCGAGCCCGGGUAAGUGUAUAUAGUCUGCAUGCCGCCGGGCGCCAUGCCUGCAGGUCGACUCUAGAAAACAUG”, the binding signal is 6.86 log2 enrichment (interaction score).

Another assay deals with PUM1 PUF domain R5-RFA (Homo sapiens, UniProt Q14671 828-1176, C1007R;R1008F;Q1011A). The assay is described as above. The settings on record: tags: N-Gal4 AD-HA kept; label: inside an RPR1-promoter hybrid RNA with tandem MS2 sites; ssRNA. The method, boiled down: as §1
PUM1 PUF domain R5-RFA, sequence (Q14671 828-1176 C1007R/R1008F/Q1011A): as the sequence (Q14671 828-1176 C1007R/R1008F/Q1011G) above, with G184A counted along it
For “GGCUAGAACUAGUGGAUCCCCCGGCGCCCGGCGGCUCGAGCCCGGGUAAGUGUAAAUAGUCUGCAUGCCGCCGGGCGCCAUGCCUGCAGGUCGACUCUAGAAAACAUG”, the binding signal was 2.39 log2 enrichment (interaction score).

For the sequence “GGCUAGAACUAGUGGAUCCCCCGGCGCCCGGCGGCUCGAGCCCGGGUAAGUGUCAAUAGUCUGCAUGCCGCCGGGCGCCAUGCCUGCAGGUCGACUCUAGAAAACAUG”, the binding signal is 5.36 log2 enrichment (interaction score).

Regarding “GGCUAGAACUAGUGGAUCCCCCGGCGCCCGGCGGCUCGAGCCCGGGUAAGUGUUAAUAGUCUGCAUGCCGCCGGGCGCCAUGCCUGCAGGUCGACUCUAGAAAACAUG”, the binding signal was 4.55 log2 enrichment (interaction score).

The next assay addresses PUM1 PUF domain R4-PFD (Homo sapiens, UniProt Q14671 828-1176, N971P;H972F;Q975D). The description is as above. The settings on record: tags: N-Gal4 AD-HA kept; label: inside an RPR1-promoter hybrid RNA with tandem MS2 sites; ssRNA. The method, boiled down: as §1
With “GGCUAGAACUAGUGGAUCCCCCGGCGCCCGGCGGCUCGAGCCCGGGUAAGUGUAAAUAGUCUGCAUGCCGCCGGGCGCCAUGCCUGCAGGUCGACUCUAGAAAACAUG”, the binding signal is 3.55 log2 enrichment (interaction score).

Regarding “GGCUAGAACUAGUGGAUCCCCCGGCGCCCGGCGGCUCGAGCCCGGGUAAGUGUACAUAGUCUGCAUGCCGCCGGGCGCCAUGCCUGCAGGUCGACUCUAGAAAACAUG”, the binding signal is 1.86 log2 enrichment (interaction score).

Turning to “GGCUAGAACUAGUGGAUCCCCCGGCGCCCGGCGGCUCGAGCCCGGGUAAGUGUAUAUAGUCUGCAUGCCGCCGGGCGCCAUGCCUGCAGGUCGACUCUAGAAAACAUG”, the binding signal is 5.34 log2 enrichment (interaction score).

The next assay has as its target PUM1 PUF domain R5-RFG (Homo sapiens, UniProt Q14671 828-1176, C1007R;R1008F;Q1011G). The assay is described as above. The settings on record: tags: N-Gal4 AD-HA kept; label: inside an RPR1-promoter hybrid RNA with tandem MS2 sites; ssRNA. In short, it runs like this: as §1
“GGCUAGAACUAGUGGAUCCCCCGGCGCCCGGCGGCUCGAGCCCGGGUAAGUGUGAAUAGUCUGCAUGCCGCCGGGCGCCAUGCCUGCAGGUCGACUCUAGAAAACAUG”: the binding signal is 2.66 log2 enrichment (interaction score).

Consider “GGCUAGAACUAGUGGAUCCCCCGGCGCCCGGCGGCUCGAGCCCGGGUAAGUGUAAAUAGUCUGCAUGCCGCCGGGCGCCAUGCCUGCAGGUCGACUCUAGAAAACAUG”, for which the binding signal was 3.09 log2 enrichment (interaction score).

Consider “GGCUAGAACUAGUGGAUCCCCCGGCGCCCGGCGGCUCGAGCCCGGGUAAGUGUCAAUAGUCUGCAUGCCGCCGGGCGCCAUGCCUGCAGGUCGACUCUAGAAAACAUG”, for which the binding signal was 5.07 log2 enrichment (interaction score).

On to “GGCUAGAACUAGUGGAUCCCCCGGCGCCCGGCGGCUCGAGCCCGGGUAAGUGUUAAUAGUCUGCAUGCCGCCGGGCGCCAUGCCUGCAGGUCGACUCUAGAAAACAUG”, for which the binding signal is 5.49 log2 enrichment (interaction score).
